Measured values reported in ChEMBL document CHEMBL2218924, “A broad activity screen in support of a chemogenomic map for kinase signalling research and drug discovery” (Biochem J, 2013).

Tests used:
[1] = biological target: Serine/threonine-protein kinase MRCK beta (Homo sapiens) (UniProt Q9Y5S2); conditions: at 1 µM
[2] = biological target: Serine/threonine-protein kinase MRCK beta (Homo sapiens) (UniProt Q9Y5S2); conditions: at 10 µM
[3] = biological target: Ribosomal protein S6 kinase alpha-5 (Homo sapiens) (UniProt O75582); conditions: at 1 µM
[4] = biological target: Ribosomal protein S6 kinase alpha-5 (Homo sapiens) (UniProt O75582); conditions: at 10 µM
[5] = biological target: Ribosomal protein S6 kinase alpha-4 (Homo sapiens) (UniProt O75676); conditions: at 1 µM
[6] = biological target: SRSF protein kinase 3 (Homo sapiens) (UniProt Q9UPE1); conditions: at 10 µM
[7] = biological target: T1, Serine/threonine-protein kinase 4 (Homo sapiens) (UniProt Q13043); conditions: at 1 µM
T1 sequence (whole entry): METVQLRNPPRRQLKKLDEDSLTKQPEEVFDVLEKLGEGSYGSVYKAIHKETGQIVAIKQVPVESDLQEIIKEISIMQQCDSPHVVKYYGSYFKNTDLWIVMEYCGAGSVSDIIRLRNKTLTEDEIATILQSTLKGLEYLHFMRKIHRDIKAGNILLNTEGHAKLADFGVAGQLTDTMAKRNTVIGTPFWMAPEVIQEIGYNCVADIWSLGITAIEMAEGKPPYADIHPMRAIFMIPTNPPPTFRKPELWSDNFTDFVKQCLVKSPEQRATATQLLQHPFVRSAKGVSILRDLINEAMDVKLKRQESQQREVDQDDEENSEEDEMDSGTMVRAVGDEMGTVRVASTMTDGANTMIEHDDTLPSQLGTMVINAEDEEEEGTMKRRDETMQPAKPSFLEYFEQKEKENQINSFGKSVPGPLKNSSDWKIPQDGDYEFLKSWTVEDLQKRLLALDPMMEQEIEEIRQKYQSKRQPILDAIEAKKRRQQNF

[8] = biological target: T1, Serine/threonine-protein kinase 4 (Homo sapiens); conditions: at 10 µM
[9] = biological target: Ribosomal protein S6 kinase alpha-4 (Homo sapiens) (UniProt O75676); conditions: at 10 µM
[10] = biological target: SRSF protein kinase 3 (Homo sapiens) (UniProt Q9UPE1); conditions: at 1 µM

Sequence of Ribosomal protein S6 kinase alpha-5 (Homo sapiens) (O75582 whole entry, looked up): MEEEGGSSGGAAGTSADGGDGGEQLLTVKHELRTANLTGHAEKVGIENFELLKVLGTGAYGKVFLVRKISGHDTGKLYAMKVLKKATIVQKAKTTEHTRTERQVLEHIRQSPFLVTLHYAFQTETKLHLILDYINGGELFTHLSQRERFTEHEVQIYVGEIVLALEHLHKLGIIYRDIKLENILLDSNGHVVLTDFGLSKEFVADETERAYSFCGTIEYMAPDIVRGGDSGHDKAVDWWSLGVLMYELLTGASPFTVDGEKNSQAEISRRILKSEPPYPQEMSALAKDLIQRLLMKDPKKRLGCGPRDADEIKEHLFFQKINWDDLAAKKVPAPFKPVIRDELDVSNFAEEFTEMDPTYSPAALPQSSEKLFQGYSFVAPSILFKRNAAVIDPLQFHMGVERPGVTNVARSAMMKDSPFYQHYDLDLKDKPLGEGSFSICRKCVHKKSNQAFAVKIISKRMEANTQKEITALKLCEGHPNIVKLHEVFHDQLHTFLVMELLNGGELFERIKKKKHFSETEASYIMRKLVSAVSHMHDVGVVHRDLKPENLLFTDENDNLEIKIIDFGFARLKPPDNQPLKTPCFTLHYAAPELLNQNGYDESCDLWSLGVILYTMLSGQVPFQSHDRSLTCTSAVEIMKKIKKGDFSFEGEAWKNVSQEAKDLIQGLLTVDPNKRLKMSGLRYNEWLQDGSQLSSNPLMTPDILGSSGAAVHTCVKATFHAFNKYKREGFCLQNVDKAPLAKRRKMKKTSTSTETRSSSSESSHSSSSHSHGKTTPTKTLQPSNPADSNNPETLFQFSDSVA
Sequence of Serine/threonine-protein kinase MRCK beta (Homo sapiens) (Q9Y5S2 whole entry): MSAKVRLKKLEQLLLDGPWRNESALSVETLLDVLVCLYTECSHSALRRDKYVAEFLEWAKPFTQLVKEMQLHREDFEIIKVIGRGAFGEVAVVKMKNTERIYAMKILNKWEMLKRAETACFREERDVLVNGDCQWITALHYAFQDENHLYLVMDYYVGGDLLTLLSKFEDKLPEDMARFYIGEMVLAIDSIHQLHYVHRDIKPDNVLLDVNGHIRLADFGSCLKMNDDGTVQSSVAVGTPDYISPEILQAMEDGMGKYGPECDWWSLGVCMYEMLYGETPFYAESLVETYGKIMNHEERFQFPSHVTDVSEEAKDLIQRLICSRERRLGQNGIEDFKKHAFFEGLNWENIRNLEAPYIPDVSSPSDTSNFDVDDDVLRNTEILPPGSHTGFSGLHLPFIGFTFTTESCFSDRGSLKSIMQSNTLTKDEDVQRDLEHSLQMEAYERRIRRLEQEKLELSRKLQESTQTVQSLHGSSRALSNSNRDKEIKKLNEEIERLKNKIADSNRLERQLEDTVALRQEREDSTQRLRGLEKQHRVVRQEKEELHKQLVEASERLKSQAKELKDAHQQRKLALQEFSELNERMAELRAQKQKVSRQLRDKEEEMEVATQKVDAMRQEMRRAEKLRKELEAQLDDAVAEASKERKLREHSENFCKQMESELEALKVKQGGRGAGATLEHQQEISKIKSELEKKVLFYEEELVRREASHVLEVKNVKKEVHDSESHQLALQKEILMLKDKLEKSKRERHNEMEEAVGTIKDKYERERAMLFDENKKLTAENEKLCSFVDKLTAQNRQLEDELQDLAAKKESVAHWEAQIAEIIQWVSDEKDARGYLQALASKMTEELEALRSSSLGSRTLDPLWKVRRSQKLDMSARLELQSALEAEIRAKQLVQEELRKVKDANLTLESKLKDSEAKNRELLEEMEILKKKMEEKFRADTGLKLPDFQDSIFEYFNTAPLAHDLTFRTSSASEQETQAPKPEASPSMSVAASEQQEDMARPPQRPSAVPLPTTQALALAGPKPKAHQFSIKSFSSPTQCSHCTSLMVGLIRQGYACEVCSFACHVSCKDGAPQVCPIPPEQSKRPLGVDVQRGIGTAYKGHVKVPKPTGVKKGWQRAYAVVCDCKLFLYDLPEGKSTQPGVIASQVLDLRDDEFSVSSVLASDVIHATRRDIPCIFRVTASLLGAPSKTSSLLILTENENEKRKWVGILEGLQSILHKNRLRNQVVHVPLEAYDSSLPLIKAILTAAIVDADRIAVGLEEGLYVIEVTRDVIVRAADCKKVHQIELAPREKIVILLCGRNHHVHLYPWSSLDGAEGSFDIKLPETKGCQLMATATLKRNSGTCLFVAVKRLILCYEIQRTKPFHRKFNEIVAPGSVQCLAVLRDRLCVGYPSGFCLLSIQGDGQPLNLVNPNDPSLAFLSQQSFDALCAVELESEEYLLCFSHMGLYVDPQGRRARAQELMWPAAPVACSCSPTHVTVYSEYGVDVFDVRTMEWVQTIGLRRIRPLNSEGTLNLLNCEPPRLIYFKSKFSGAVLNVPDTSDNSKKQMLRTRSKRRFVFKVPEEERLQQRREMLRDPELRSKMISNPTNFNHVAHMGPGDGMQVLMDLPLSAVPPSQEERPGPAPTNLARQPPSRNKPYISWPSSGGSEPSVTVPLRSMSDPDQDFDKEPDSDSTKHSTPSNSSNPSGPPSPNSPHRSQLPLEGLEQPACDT
Sequence of Ribosomal protein S6 kinase alpha-4 (Homo sapiens) (O75676 whole entry, looked up): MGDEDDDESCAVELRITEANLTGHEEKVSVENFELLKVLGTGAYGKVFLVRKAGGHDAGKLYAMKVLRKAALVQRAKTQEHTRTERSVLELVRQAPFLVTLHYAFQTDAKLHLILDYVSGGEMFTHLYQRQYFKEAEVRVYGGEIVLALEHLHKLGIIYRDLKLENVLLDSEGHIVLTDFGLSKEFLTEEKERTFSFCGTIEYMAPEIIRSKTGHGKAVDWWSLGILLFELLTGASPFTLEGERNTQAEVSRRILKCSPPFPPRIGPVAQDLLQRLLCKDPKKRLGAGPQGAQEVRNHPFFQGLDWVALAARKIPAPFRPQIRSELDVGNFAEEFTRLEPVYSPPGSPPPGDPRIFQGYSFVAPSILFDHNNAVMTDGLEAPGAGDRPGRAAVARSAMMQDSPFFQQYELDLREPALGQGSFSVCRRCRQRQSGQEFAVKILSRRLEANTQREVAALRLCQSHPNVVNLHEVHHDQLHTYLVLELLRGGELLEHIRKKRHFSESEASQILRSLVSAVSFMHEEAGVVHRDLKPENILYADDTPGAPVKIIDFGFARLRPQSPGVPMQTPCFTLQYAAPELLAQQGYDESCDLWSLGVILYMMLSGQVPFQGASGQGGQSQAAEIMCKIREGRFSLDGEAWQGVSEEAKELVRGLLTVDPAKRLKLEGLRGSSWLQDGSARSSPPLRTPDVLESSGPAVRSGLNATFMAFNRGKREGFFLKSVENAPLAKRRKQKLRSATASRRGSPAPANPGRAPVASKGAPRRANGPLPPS
Sequence of SRSF protein kinase 3 (Homo sapiens) (Q9UPE1 whole entry): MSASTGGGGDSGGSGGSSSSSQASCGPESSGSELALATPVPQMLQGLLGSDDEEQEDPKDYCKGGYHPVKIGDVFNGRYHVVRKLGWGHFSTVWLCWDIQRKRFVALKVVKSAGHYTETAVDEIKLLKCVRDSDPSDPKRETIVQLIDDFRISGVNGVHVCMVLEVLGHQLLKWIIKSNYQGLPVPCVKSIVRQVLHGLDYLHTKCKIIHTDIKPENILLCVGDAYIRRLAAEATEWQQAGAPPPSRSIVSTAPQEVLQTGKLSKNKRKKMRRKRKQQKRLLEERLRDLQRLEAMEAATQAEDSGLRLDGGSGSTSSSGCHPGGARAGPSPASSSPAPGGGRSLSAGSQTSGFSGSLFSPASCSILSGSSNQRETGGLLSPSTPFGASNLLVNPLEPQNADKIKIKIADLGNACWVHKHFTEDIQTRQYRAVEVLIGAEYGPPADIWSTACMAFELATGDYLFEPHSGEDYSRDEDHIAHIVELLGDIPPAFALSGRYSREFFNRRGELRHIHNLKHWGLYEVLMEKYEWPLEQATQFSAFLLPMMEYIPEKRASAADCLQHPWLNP

Structure (SMILES) | residual activity [1] [%] | residual activity [2] [%] | residual activity [3] [%] | residual activity [4] [%] | residual activity [5] [%] | residual activity [6] [%] | residual activity [7] [%] | residual activity [8] [%] | residual activity [9] [%] | residual activity [10] [%]
CC(=O)c1ccc(N2CCOCC2)cc1O | 100 | 83 | 133 | 108 | 92 | 88 | 85 | 96 | – | –
Cc1cccc(-c2[nH]c(C(C)(C)C)nc2-c2ccc3c(c2)OCO3)n1 | 83 | 86 | 135 | – | 97 | – | 102 | 105 | 104 | –
CCN(CC)CCCCN1c2ccccc2Oc2ccc(Cl)cc21 | 108 | 99 | 146 | 119 | 111 | 97 | 106 | 100 | 116 | 104
O=C(Nc1cccc(Nc2cc(Nc3cccc(C(F)(F)F)c3)ncn2)c1)C1CC1 | 86 | 89 | 124 | 107 | 96 | 25 | 99 | 87 | 101 | 102
Cc1cncc2cccc(S(=O)(=O)N3CCCN(C(=O)CN)C[C@H]3C)c12 | 89 | 80 | 126 | 54 | 66 | 77 | 87 | 75 | 37 | –
COc1cc2ncnc(Nc3ccc(NC(=O)c4ccccc4)cc3)c2cc1OC | – | 90 | – | 95 | 106 | 99 | – | 98 | 101 | –
NC(=O)c1ccc2[nH]c(-c3ccc(Oc4ccc(Cl)cc4)cc3)nc2c1 | 94 | 106 | 115 | 139 | 94 | 72 | 97 | 87 | 102 | 98
N#Cc1cnc2cnc(NCc3cccnc3)cc2c1Nc1ccc(F)c(Cl)c1 | – | – | – | – | 5 | 99 | 93 | 91 | 2 | 119
Cn1cnc2cc3c(Nc4cccc(Br)c4)ncnc3cc21 | 88 | 92 | 107 | 95 | 102 | 81 | 97 | 101 | 102 | 101
CC(C)n1cnc2/c(=N/c3cccc(Cl)c3)nc(NCCO)[nH]c21 | 85 | 82 | 62 | 50 | 57 | 19 | 61 | 58 | 37 | 61
CN(C)CCCn1cc(C2=C(c3c[nH]c4ccccc34)C(=O)NC2=O)c2ccccc21 | – | 40 | 24 | 4 | 18 | 55 | 40 | 9 | 3 | 113
O=C1Nc2ccc(Br)cc2/C1=C\c1cc2c([nH]1)CCCC2 | 98 | – | 111 | 105 | – | 80 | 60 | 75 | 99 | 101
Cc1nc(-c2ccccc2)c(-c2ccncc2)o1 | 105 | 96 | 99 | 94 | 103 | 99 | – | 110 | 77 | 112
COc1cc2ncc(-c3ccccc3)nc2cc1OC | 98 | 79 | – | – | 83 | 92 | – | – | 88 | 134
N#CCCc1ccc2c(c1)-c1[nH]c3ccc([N+](=O)[O-])cc3c1CC(=O)N2 | 9 | 6 | – | – | – | – | 10 | 6 | 79 | –
CCOc1cc2ncnc(Nc3cccc(Br)c3)c2cc1OCC | 84 | 72 | 117 | 101 | 105 | 76 | 83 | 61 | 88 | 113
CCN(CC)C(=O)c1ccc(Nc2nc(OCC3CCCCC3)c3nc[nH]c3n2)cc1 | – | 34 | 100 | 69 | 64 | 15 | 36 | 5 | 23 | 66
O=C1c2ccccc2-[n+]2ccc3c([nH]c4ccccc43)c21 | 90 | 85 | 104 | 110 | 97 | 99 | 108 | 94 | 90 | 106
CNc1cc2c(Nc3cccc(Br)c3)ncnc2cn1 | 86 | 84 | 133 | 110 | 104 | 25 | 95 | 102 | 109 | 99
c1ccc2c(-c3ccncc3)c[nH]c2c1 | 94 | 60 | – | – | 80 | 80 | 89 | 97 | 54 | 102
Oc1ccc(-c2nc(-c3ccc(F)cc3)c(-c3ccncc3)[nH]2)cc1 | 105 | 92 | 102 | 98 | 77 | 110 | 92 | 113 | 43 | 120
N#C/C(=C(\N)Sc1ccc(N)cc1)c1ccccc1C(F)(F)F | 94 | 98 | 85 | 95 | 97 | 95 | 105 | 104 | 84 | 109
Cc1ccc(NC2=CC(=O)c3sc(C)nc3C2=O)cc1 | 87 | 86 | 106 | 113 | 96 | 103 | 72 | 111 | 90 | 101
O=c1cc(-c2cccc3c2Sc2ccccc2S3)oc(N2CCOCC2)c1 | 93 | 93 | 104 | 116 | 95 | 94 | 99 | 109 | 90 | 103
Cc1ccc(S(=O)(=O)/C=C/C#N)cc1 | 89 | 92 | 111 | 125 | 105 | 102 | 79 | 109 | 99 | 100
CN(C)c1ccc(/C=C2\C(=O)Nc3ccccc32)cc1 | 106 | 102 | 116 | 79 | 87 | 80 | 95 | 74 | 57 | 103
c1ccc(-c2n[nH]cc2-c2ccnc3ccccc23)nc1 | 96 | 87 | – | – | 89 | 94 | – | – | 108 | 109
O=C1Nc2ccccc2/C1=C1/Nc2ccccc2/C1=N\OCCC(O)CO (stereo unspecified) | – | – | 47 | 10 | 15 | 42 | 4 | -3 | 2 | 62
c1ccc(-c2n[nH]c3c2oc2ccccc23)cc1 | 98 | 115 | – | 74 | 95 | – | 88 | 58 | 70 | –
O=c1c2ccccc2[nH]c(=S)n1CCN1CCC(=C(c2ccc(F)cc2)c2ccc(F)cc2)CC1 | 94 | 86 | 127 | 104 | 110 | 89 | 93 | 101 | 97 | 103
